Assay results taken from PubChem BioAssay AID1159580 (chemical genetic matrix, 2015).
The whole screen tested about 5,500 compounds, of which about 2,000 (36%) were called active. Another 18% or so got no clear call; they are omitted. Rule as the data show it: active = normalized growth mostly below about 0.91 (no sharp cut-off); inconclusive = no clear call, values can overlap the other calls; inactive = mostly above about 0.92. Some of the results follow.

Test: chemical genetic growth profiling, strain panel (AID 1159580);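 also: tested at 20 µM; growth read once vehicle control cultures reached saturation at 30 °C; 1 = growth at the plate median or of vehicle wells; lower values mean less growth of the strain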
Conditions: S. cerevisiae deletion strains, growth OD
[1] = locus YAR019C, strain CDC15, stronger effect = lower value
[2] = locus YBL105C, strain PKC1, stronger effect = lower value
[3] = locus YBR135W, strain CKS1, stronger effect = lower value
[4] = locus YBR136W, strain MEC1, stronger effect = lower value
[5] = locus YBR160W, strain CDC28, stronger effect = lower value
[6] = locus YDL017W, strain CDC7, stronger effect = lower value
[7] = locus YDL028C, strain MPS1, stronger effect = lower value
[8] = locus YDL101C, strain DUN1, stronger effect = lower value
[9] = locus YDL108W, strain KIN28, stronger effect = lower value
[10] = locus YDL132W, strain cdc53, stronger effect = lower value
[11] = locus YDL214C, strain PRR2, stronger effect = lower value
[12] = locus YDR052C, strain DBF4, stronger effect = lower value
[13] = locus YDR054C, strain cdc34, stronger effect = lower value
[14] = locus YDR226W, strain ADK1, stronger effect = lower value
[15] = locus YDR477W, strain SNF1, stronger effect = lower value
[16] = locus YER123W, strain YCK3, stronger effect = lower value
[17] = locus YER133W, strain GLC7, stronger effect = lower value
[18] = locus YFL009W, strain cdc4, stronger effect = lower value
[19] = locus YFL029C, strain CAK1, stronger effect = lower value
[20] = locus YFR003C, strain YPI1, stronger effect = lower value
[21] = locus YFR019W, strain FAB1, stronger effect = lower value
[22] = locus YFR028C, strain CDC14, stronger effect = lower value
[23] = locus YGR040W, strain KSS1, stronger effect = lower value
[24] = locus YGR052W, strain FMP48, stronger effect = lower value
[25] = locus YGR092W, strain DBF2, stronger effect = lower value
[26] = locus YHR030C, strain SLT2, stronger effect = lower value
[27] = locus YHR079C, strain IRE1, stronger effect = lower value
[28] = locus YHR082C, strain KSP1, stronger effect = lower value
[29] = locus YHR205W, strain SCH9, stronger effect = lower value
[30] = locus YIL147C, strain SLN1, stronger effect = lower value
[31] = locus YJL095W, strain BCK1, stronger effect = lower value
[32] = locus YJL128C, strain PBS2, stronger effect = lower value
[33] = locus YJL157C, strain FAR1, stronger effect = lower value
[34] = locus YJR016C, strain ILV3, stronger effect = lower value
[35] = locus YJR066W, strain TOR1 (second series), stronger effect = lower value
[36] = locus YJR066W, strain TOR1, stronger effect = lower value
[37] = locus YKL048C, strain ELM1, stronger effect = lower value
[38] = locus YKL067W, strain YNK1, stronger effect = lower value
[39] = locus YKL101W, strain HSL1, stronger effect = lower value
[40] = locus YKL193C, strain SDS22, stronger effect = lower value
[41] = locus YKL203C, strain TOR2, stronger effect = lower value
[42] = locus YLR113W, strain HOG1, stronger effect = lower value
[43] = locus YLR133W, strain CKI1, stronger effect = lower value
[44] = locus YLR403W, strain SFP1, stronger effect = lower value
[45] = locus YML070W, strain DAK1, stronger effect = lower value
[46] = locus YMR001C, strain CDC5, stronger effect = lower value
[47] = locus YMR205C, strain PFK2 (second series), stronger effect = lower value
[48] = locus YMR277W, strain FCP1, stronger effect = lower value
[49] = locus YNL006W, strain LST8, stronger effect = lower value
[50] = locus YNL020C, strain ARK1, stronger effect = lower value
[51] = locus YNL161W, strain CBK1, stronger effect = lower value
[52] = locus YNL183C, strain NPR1, stronger effect = lower value
[53] = locus YNL207W, strain RIO2, stronger effect = lower value
[54] = locus YNL222W, strain SSU72, stronger effect = lower value
[55] = locus YNL307C, strain MCK1 (second series), stronger effect = lower value
[56] = locus YOL078W, strain AVO1, stronger effect = lower value
[57] = locus YOL136C, strain PFK27, stronger effect = lower value
[58] = locus YOR061W, strain CKA2, stronger effect = lower value
[59] = locus YOR119C, strain RIO1, stronger effect = lower value
[60] = locus YOR231W, strain MKK1, stronger effect = lower value
[61] = locus YOR329C, strain SCD5, stronger effect = lower value
[62] = locus YPL031C, strain PHO85, stronger effect = lower value
[63] = locus YPL153C, strain RAD53, stronger effect = lower value
[64] = locus YPL204W, strain HRR25, stronger effect = lower value
[65] = locus YPL209C, strain IPL1, stronger effect = lower value
[66] = locus YPL256C, strain CLN2, stronger effect = lower value
[67] = locus YPR025C, strain CCL1, stronger effect = lower value
[68] = locus YPR106W, strain ISR1, stronger effect = lower value
[69] = locus YPR111W, strain DBF20, stronger effect = lower value
[70] = strain NNK1, stronger effect = lower value
[71] = strain TSCII, stronger effect = lower value

Measured: normalized growth

CCCc1cnc(N2CCN(CC(=O)N(c3ccccc3)C3CCCCC3)CC2)nc1
inactive: [1] 0.995 | [2] 0.985 | [3] 0.992 | [4] 0.985 | [5] 0.984 | [6] 0.991 | [7] 0.997 | [8] 0.986 | [9] 0.99 | [10] 0.992 | [11] 0.997 | [12] 0.989 | [13] 0.974 | [14] 0.985 | [15] 0.999 | [16] 0.997 | [17] 1 | [18] 0.989 | [19] 0.993 | [20] 0.988 | [21] 1 | [22] 0.999 | [23] 0.985 | [24] 1.09 | [25] 1 | [26] 1.05 | [27] 1.03 | [28] 1.09 | [29] 0.97 | [30] 0.99 | [31] 1.05 | [32] 0.985 | [33] 0.981 | [34] 1 | [35] 0.995 | [36] 1.07 | [37] 0.969 | [38] 1 | [39] 0.993 | [40] 0.99 | [41] 1.05 | [42] 0.949 | [43] 0.997 | [44] 0.977 | [45] 1.03 | [46] 0.991 | [47] 1.01 | [48] 0.994 | [49] 0.988 | [50] 0.997 | [51] 0.99 | [52] 1.04 | [53] 0.997 | [54] 0.995 | [55] 1 | [56] 0.994 | [57] 0.985 | [58] 1.01 | [59] 1.04 | [60] 0.992 | [61] 0.986 | [62] 1 | [63] 0.998 | [64] 0.981 | [65] 0.98 | [66] 0.968 | [67] 0.99 | [68] 0.979 | [69] 0.976 | [70] 0.99 | [71] 0.992

Cc1ccc2c(c1)CCCN2CC(=O)N(c1ccccc1)C1CCCCC1
inactive: [1] 0.989 | [2] 0.978 | [3] 0.986 | [4] 0.986 | [5] 0.978 | [6] 0.982 | [7] 0.994 | [8] 0.984 | [9] 0.986 | [10] 0.987 | [11] 0.943 | [12] 0.991 | [13] 0.975 | [14] 0.992 | [15] 0.951 | [16] 0.928 | [17] 0.951 | [18] 0.989 | [19] 0.986 | [20] 0.986 | [21] 0.961 | [22] 0.976 | [23] 0.923 | [24] 0.994 | [25] 0.948 | [26] 0.966 | [27] 0.965 | [28] 0.991 | [29] 0.991 | [30] 0.991 | [31] 0.965 | [32] 0.932 | [33] 0.944 | [34] 0.985 | [35] 0.928 | [36] 0.999 | [37] 0.945 | [38] 0.946 | [39] 0.912 | [40] 0.974 | [41] 0.999 | [43] 0.937 | [44] 0.935 | [45] 0.912 | [46] 0.991 | [47] 0.955 | [48] 0.99 | [49] 0.992 | [50] 0.943 | [51] 0.983 | [52] 0.941 | [53] 0.98 | [54] 0.983 | [55] 0.948 | [56] 0.99 | [57] 0.925 | [58] 0.956 | [59] 1 | [60] 0.907 | [61] 0.995 | [62] 0.95 | [63] 0.936 | [64] 0.957 | [65] 0.98 | [66] 0.884 | [67] 0.991 | [68] 0.97 | [69] 0.964 | [70] 0.973 | [71] 0.987
active: [42] 0.836

CN(C)C(=O)Oc1cc(OC(=O)N(C)C)cc(C(O)CNC(C)(C)C)c1 (configuration not stated)
inactive: locus YAL021C, strain ccr4, stronger effect = lower value 1.02 | locus YAL026C, strain drs2, stronger effect = lower value 1.03 | locus YAL030W, strain snc1, stronger effect = lower value 1.02 | locus YBL061C, strain skt5, stronger effect = lower value 1.02 | locus YBR009C, strain hhf1, stronger effect = lower value 1.04 | locus YBR023C, strain chs3, stronger effect = lower value 1.02 | locus YBR171W, strain sec66, stronger effect = lower value 1.03 | locus YBR231C, strain swc5, stronger effect = lower value 1.03 | locus YBR279W, strain paf1, stronger effect = lower value 1.02 | locus YCL011C, strain gbp2, stronger effect = lower value 1.03 | locus YCL016C, strain dcc1, stronger effect = lower value 1.03 | locus YCL061C, strain MRC1, stronger effect = lower value 1.03 | locus YCL069W, strain vba3, stronger effect = lower value 1.03 | locus YCR088W, strain abp1, stronger effect = lower value 1.03 | locus YDL005C, strain med2, stronger effect = lower value 1.03 | locus YDL040C, strain nat1, stronger effect = lower value 1.04 | locus YDR001C, strain nth1, stronger effect = lower value 1.03 | locus YDR069C, strain doa4, stronger effect = lower value 1.03 | locus YDR137W, strain rgp1, stronger effect = lower value 1.04 | locus YDR159W, strain sac3, stronger effect = lower value 1.05 | locus YDR195W, strain ref2 1.02 | locus YDR297W, strain sur2, stronger effect = lower value 1.02 | locus YDR334W, strain swr1, stronger effect = lower value 1.04 | locus YDR335W, strain msn5, stronger effect = lower value 1.03 | locus YDR392W, strain spt3, stronger effect = lower value 0.947 | locus YEL003W, strain gim4, stronger effect = lower value 1.02 | locus YEL037C, strain rad23, stronger effect = lower value 1.03 | locus YEL061C, strain CIN8 (second series), stronger effect = lower value 1.03 | locus YER015W, strain faa2, stronger effect = lower value 1.03 | locus YER016W, strain bim1, stronger effect = lower value 1.04 | locus YER111C, strain swi4, stronger effect = lower value 1.03 | locus YER155C, strain BEM2 (second series), stronger effect = lower value 1.03 | locus YFR010W, strain ubp6, stronger effect = lower value 1.03 | locus YGL167C, strain pmr1, stronger effect = lower value 1.03 | locus YGL173C, strain kem1, stronger effect = lower value 1.04 | locus YGL227W, strain vid30, stronger effect = lower value 1.04 | locus YGL240W, strain doc1, stronger effect = lower value 1.03 | locus YGL253W, strain hxk2, stronger effect = lower value 1.03 | locus YHR013C, strain ard1, stronger effect = lower value 1.02 | locus YHR027C, strain rpn1, stronger effect = lower value 1.04 | [26] 0.977 | [27] 0.991 | locus YHR142W, strain chs7, stronger effect = lower value 1.02 | locus YJL092W, strain hpr5, stronger effect = lower value 1.02 | locus YJL095W, strain BCK1 (second series), stronger effect = lower value 1.03 | [31] 1.01 | locus YJL115W, strain asf1, stronger effect = lower value 1.03 | locus YJL129C, strain trk1, stronger effect = lower value 1.04 | locus YJL154C, strain vps35, stronger effect = lower value 1.03 | locus YJL164C, strain tpk1, stronger effect = lower value 1.01 | locus YJL166W, strain qcr8, stronger effect = lower value 1.02 | locus YJL187C, strain SWE1, stronger effect = lower value 1.02 | [36] 0.921 | locus YKL160W, strain elf1, stronger effect = lower value 1.01 | locus YKR026C, strain gcn3, stronger effect = lower value 1.03 | locus YKR091W, strain srl3, stronger effect = lower value 1.03 | locus YLL001W, strain dnm1, stronger effect = lower value 1.04 | locus YLL026W, stronger effect = lower value 1.02 | locus YLL041C, strain sdh2, stronger effect = lower value 1.03 | locus YLR027C, strain aat2, stronger effect = lower value 1.03 | [42] 1.01 | locus YLR221C, strain rsa3, stronger effect = lower value 1.02 | locus YLR258W, strain gsy2, stronger effect = lower value 1.03 | locus YLR262C, strain YPT6 (second series), stronger effect = lower value 1.03 | locus YLR320W, strain mms22, stronger effect = lower value 1.04 | locus YLR342W, strain FKS1, stronger effect = lower value 1.03 | locus YLR357W, strain rsc2, stronger effect = lower value 1.02 | locus YLR370C, strain arc18, stronger effect = lower value 1.03 | locus YLR384C, strain iki3, stronger effect = lower value 1.02 | locus YML120C, strain ndi1, stronger effect = lower value 1 | locus YMR058W, strain fet3, stronger effect = lower value 1.03 | locus YMR125W, strain sto1, stronger effect = lower value 1.04 | locus YMR129W, stronger effect = lower value 1.02 | locus YMR205C, strain PFK2, stronger effect = lower value 1.05 | locus YMR231W, strain pep5, stronger effect = lower value 1.03 | locus YNL071W, strain lat1, stronger effect = lower value 1.03 | [52] 0.934 | locus YNL209W, strain ssb2, stronger effect = lower value 1.02 | locus YNL248C, strain rpa49, stronger effect = lower value 1 | locus YNL322C, strain KRE1 (second series), stronger effect = lower value 1.03 | locus YNR049C, strain mso1, stronger effect = lower value 1.03 | locus YOR001W, strain rrp6, stronger effect = lower value 0.999 | locus YOR070C, strain gyp1, stronger effect = lower value 1.02 | locus YOR080W, strain dia2, stronger effect = lower value 1.03 | locus YOR083W, strain WHI5, stronger effect = lower value 1.01 | locus YOR106W, strain vam3, stronger effect = lower value 1.03 | [60] 1.03 | locus YOR265W, strain rbl2, stronger effect = lower value 1.03 | locus YOR270C, strain vph1, stronger effect = lower value 1.06 | locus YOR290C, strain snf2, stronger effect = lower value 0.989 | locus YPL051W, strain arl3, stronger effect = lower value 1.01 | locus YPL078C, strain atp4, stronger effect = lower value 1.02 | locus YPL106C, strain sse1, stronger effect = lower value 1.05 | locus YPL240C, strain hsp82, stronger effect = lower value 1.03 | [66] 0.984
